Measurements taken from PubChem BioAssay (NCATS).
Where “and” joins values, the source holds several entries; their conditions need not be identical. Identical values can stand only once. Unmarked numbers belong to inactive results. Results filed as inconclusive are left out. Calls of active or inactive are those of the source. Unless noted, calls follow the shape of the dose curve; as a rule, active = well fitted curve in either direction with a large enough effect (not every such curve was filed as active); inconclusive = small, poorly fitted or top-dose-only effect, or another doubt; inactive = flat fitted curve, though single readings scatter.

Tests used:
[1] = AP1 Signaling Pathway (AID 357);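 also: ME-180 reporter cells stimulated with EGF at its EC50 level; % is scaled to controls: 0 for no effect and ±100 for the full control effect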
Method in brief: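 Modulation of EGF-driven AP-1 transcription was assessed with a beta-lactamase reporter in ME-180 cells. Compound and EC50 EGF were co-incubated 5 hours at 37 °C before 2.5-hour CCF4 loading at room temperature and dual-emission reading.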

[2] = target: Cytochrome P450 1A2 (Homo sapiens) (UniProt P05177); experiment: p450-cyp1a2 (AID 410; calls by dose curve; also: potency is read from the fitted curve at half-maximal effect;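 as to activity change, negative = inhibition: -100% = full effect of reference inhibitor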)
Sequence of Cytochrome P450 1A2 (Homo sapiens) (P05177 whole entry, looked up): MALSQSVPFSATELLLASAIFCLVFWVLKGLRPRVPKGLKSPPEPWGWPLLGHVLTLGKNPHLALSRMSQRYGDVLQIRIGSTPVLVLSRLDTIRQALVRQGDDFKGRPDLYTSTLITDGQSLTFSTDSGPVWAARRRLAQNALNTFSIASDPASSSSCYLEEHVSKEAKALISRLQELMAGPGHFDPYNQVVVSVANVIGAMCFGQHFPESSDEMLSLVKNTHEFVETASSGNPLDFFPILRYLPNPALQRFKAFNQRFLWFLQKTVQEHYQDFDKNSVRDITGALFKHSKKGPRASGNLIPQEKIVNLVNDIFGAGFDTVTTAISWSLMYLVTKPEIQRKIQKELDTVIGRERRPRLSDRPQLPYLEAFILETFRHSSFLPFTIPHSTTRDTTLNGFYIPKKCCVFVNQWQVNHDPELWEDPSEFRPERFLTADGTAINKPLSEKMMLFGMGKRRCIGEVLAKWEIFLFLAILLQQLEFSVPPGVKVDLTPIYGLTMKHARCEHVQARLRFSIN
Method in brief: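 Inhibition was calculated relative to 57 uM furafylline (full inhibition). The reaction used human CYP1A2 at 20nM with Luciferin-ME at its Km, 100uM, driven by an NADPH-regenerating system for 60 min at room temperature.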

[3] = NFAT Signaling Pathway (AID 444); settings: Jurkat NFAT-bla M1, carbachol, beta-lactamase ratio, 5 h;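 also: carbachol stimulus at about its EC50 of 1 µM final; % is scaled to controls: 0 for no effect and ±100 for the full control effect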
Method in brief: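 Read-out: CCF4 FRET ratio (460 nm/530 nm) after 1 h RT dye loading, used for %activity and AC50 from titration series. Cells: Jurkat NFAT-β-lactamase/M1 line, treated with compound plus 1 uM carbachol for 5 h, 37 °C.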

[4] = Cell Viability - BJ (AID 421; calls by dose curve;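 also: potency is read from the fitted curve at half-maximal effect; cells exposed to compound for 40 hours at 37 °C before readout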); settings: BJ fibroblast viability, qHTS
Method in brief: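 Luminescent ATP signal (CellTiter-Glo, 20 min at room temperature) served as the read-out of viable BJ cells after 40 hours of compound treatment. Responses were scaled between DMSO and 100 uM tamoxifen, and AC50 values were obtained by Hill modeling.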

[5] = Cell Viability - Jurkat (AID 426;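 active = dose-dependent loss of cell ATP signal giving a full or clear fitted curve, ranked by lower potency value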;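 also: potency is read from the fitted curve at half-maximal effect; cells exposed to compound for 40 hours at 37 °C before ATP read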); settings: qHTS
Method in brief: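 Seed 5000 Jurkat E6-1 cells/well; add compound; incubate 40 hr at 37 °C; add CellTiter-Glo; wait 20 min at room temperature; read luminescence. Fit concentration-response with Hill equation for AC50.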

[6] = Cell Viability - Hek293 (AID 427;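 active = compounds whose dose-response curve shows a full or clear partial loss of cell viability, called from curve shape rather than a numeric limit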;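 also: potency is read from the fitted curve at half-maximal effect; cells exposed to compound for 40 hours at 37 °C before reading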); settings: qHTS
Method in brief: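 Luminescent ATP read-out (CellTiter-Glo, 20 min RT) after 40 hr compound exposure at 37 °C in complete medium. Signal normalized to DMSO (basal) and 100 uM tamoxifen (100% inhibition); concentration-response fitted with the standard Hill equation to give AC50.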

[7] = Cell Viability - HepG2 (AID 433; calls by dose curve;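 also: potency is read from the fitted curve at half-maximal effect; potency for ATP loss meaning cytotoxicity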); settings: qHTS
Method in brief: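 Cytotoxicity is scored as loss of intracellular ATP in HepG2 cells exposed to compounds for 40 h. Concentration-response curves, normalized to DMSO and 100 uM tamoxifen, give AC50 values.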

[8] = Cell Viability - MRC5 (AID 434; calls by dose curve;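 also: potency is read from the fitted curve at half-maximal effect; cells exposed to compound for 40 hours at 37 °C; potency reflects cytotoxicity seen as loss of intracellular ATP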); settings: MRC5 lung fibroblast viability, qHTS
Method in brief: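 qHTS cytotoxicity in human lung fibroblast MRC5 cells; 40 hr treatment, 37 °C; cellular ATP by luciferase luminescence; DMSO = 0%, 100 uM tamoxifen = 100% inhibition; Hill-fit AC50.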

[9] = Cell Viability - SK-N-SH (AID 435; calls by dose curve;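 also: potency is read from the fitted curve at half-maximal effect; compound exposure lasted 40 h at 37 °C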); settings: SK-N-SH neuroblastoma cell viability qHTS
Method in brief: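 Cells seeded at 1500 per well and incubated 5 hr at 37 °C. Compound added, then 40 hr at 37 °C. CellTiter-Glo added, 20 min at room temperature, luminescence read.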

[10] = target: Lysosomal acid glucosylceramidase (Homo sapiens) (UniProt P04062); experiment: Glucocerebrosidase-p2 (AID 348; in the data active = potency below about 10 µM; also: potency is read from the fitted curve at half-maximal effect); settings: purified GBA, blue fluorogenic substrate, 40 min
Sequence of Lysosomal acid glucosylceramidase (Homo sapiens) (P04062 whole entry, looked up): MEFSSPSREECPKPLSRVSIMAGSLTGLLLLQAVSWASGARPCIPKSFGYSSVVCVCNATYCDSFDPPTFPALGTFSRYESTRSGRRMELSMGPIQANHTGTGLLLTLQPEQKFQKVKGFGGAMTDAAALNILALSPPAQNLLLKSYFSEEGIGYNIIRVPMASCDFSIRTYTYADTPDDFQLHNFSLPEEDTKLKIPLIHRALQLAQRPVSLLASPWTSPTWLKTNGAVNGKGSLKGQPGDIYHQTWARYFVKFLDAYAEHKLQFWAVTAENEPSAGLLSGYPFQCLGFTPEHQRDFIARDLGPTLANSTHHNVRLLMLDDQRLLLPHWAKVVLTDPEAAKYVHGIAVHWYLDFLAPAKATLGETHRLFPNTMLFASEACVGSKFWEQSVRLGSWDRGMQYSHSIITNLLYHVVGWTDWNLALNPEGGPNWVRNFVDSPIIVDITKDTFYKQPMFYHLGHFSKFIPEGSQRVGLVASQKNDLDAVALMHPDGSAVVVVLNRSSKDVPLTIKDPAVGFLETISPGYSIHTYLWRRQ
Method in brief: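 Compounds titrated from 0.6 nM upwards against 0.2 nM enzyme in pH 5.9 citric acid/KH2PO4, taurocholate, tween-20; blue fluorogenic substrate 80 uM, 40 min room temperature, stopped and read Ex 365/Em 440 for AC50.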

CN(C)[C@@H]1C(=O)C(C(N)=O)=C(O)[C@@]2(O)C(=O)C3=C(O)c4c(O)cccc4[C@@](C)(O)[C@H]3C[C@@H]12
outcome [1]: inactive

O=[N+]([O-])c1cc([As](=O)(O)O)ccc1O
outcome [1]: inactive | Potency [2]: inactive | activity change, negative = inhibition ([3]; at 17.2 µM (top of the series)): -8.47%

Cc1ccc(S(=O)(=O)N[C@@H](CCCCN)C(=O)CCl)cc1
outcome [1]: inactive | Potency [2]: inactive | activity change, negative = inhibition ([3]; at 38 µM (top of the series)): -22.6%

Cc1cccc(C)c1NC1=NCCCS1
outcome [1]: inactive | Potency [2]: inactive | activity change, negative = inhibition ([3]; at 38 µM (top of the series)): -14.8%

Fc1ccc(C(OCCN2CCN(CCCc3ccccc3)CC2)c2ccc(F)cc2)cc1
outcome [1]: inactive

CC(CCc1ccccc1)NC(C)C(O)c1ccc(O)cc1 (stereo not given)
outcome [1]: inactive

Nc1ccncc1
outcome [1]: inactive | Potency [2]: inactive | activity change, negative = inhibition ([3]; at 38 µM (top of the series)): -3.97%

NCC1(CC(=O)O)CCCCC1
outcome [1]: inactive | Potency [2]: inactive | activity change, negative = inhibition ([3]; at 17.2 µM (top of the series)): -5.52% and 10.6% | activity change, negative = inhibition ([3]; at 38 µM (top of the series)): 3.24%

CNCC(O)c1ccc(O)cc1 (stereo not given)
outcome [1]: inactive | Potency [4]: > 92 µM | Potency [5]: > 92 µM | Potency [6]: > 92 µM | Potency [7]: > 92 µM | Potency [8]: > 92 µM | Potency [9]: > 92 µM | activity change, negative = inhibition ([3]; at 17.2 µM (top of the series)): 19.4%

N#CC(C#N)=Cc1ccc(O)c(O)c1
outcome [1]: inactive | Potency [2]: 15.8 µM (active) and 5.01 µM (active) | activity change, negative = inhibition ([3]; at 38 µM (top of the series)): -13.6%

O=C1CC[C@@]2(O)[C@H]3Cc4ccc(O)c5c4[C@@]2(CCN3CC2CC2)[C@H]1O5
outcome [1]: inactive | activity change, negative = inhibition ([3]; at 17.2 µM (top of the series)): 1.18%

c1ccc2c(c1)OCC(C1=NCCN1)O2 (stereo not given)
outcome [1]: inactive

COc1ccccc1N1CCNCC1
outcome [1]: inactive | Potency [2]: inactive | activity change, negative = inhibition ([3]; at 38 µM (top of the series)): -22.1%

Clc1cccc(N2CCNCC2)c1
outcome [1]: inactive | Potency [2]: 15.8 µM (active) | activity change, negative = inhibition ([3]; at 38 µM (top of the series)): -4.86%

NN=C(N)N
outcome [1]: inactive | Potency [2]: inactive | activity change, negative = inhibition ([3]; at 38 µM (top of the series)): 2.99% and 1.19%

Oc1cccc2cccnc12
Potency [10]: > 11.4 µM | activity change, negative = inhibition [2]: -20% [at 11.4 µM] | Potency [4]: > 92 µM | Potency [8]: > 92 µM | Potency [9]: 24.4 µM (active) and 28.1 µM (active) | activity change, negative = inhibition ([3]; at 7.69 µM (top of the series)): 3.84%

CCCN1CCC[C@@H]2Cc3[nH]ncc3C[C@H]21
outcome [1]: inactive | Potency [2]: inactive | activity change, negative = inhibition ([3]; at 17.2 µM (top of the series)): 24.4% | activity change, negative = inhibition ([3]; at 38 µM (top of the series)): 7.41% and -8.14%

O=c1[nH]c2ccccc2n1CCCN1CCC(n2c(=O)[nH]c3cc(Cl)ccc32)CC1
Potency [10]: > 11.4 µM | outcome [1]: inactive | activity change, negative = inhibition ([3]; at 7.69 µM (top of the series)): -18.5% | activity change, negative = inhibition ([3]; at 17.2 µM (top of the series)): -16.6% and -16.4% | activity change, negative = inhibition ([3]; at 38 µM (top of the series)): -15.8%

NCC(CC(=O)O)c1ccc(Cl)cc1 (stereo not given)
outcome [1]: inactive | activity change, negative = inhibition ([3]; at 17.2 µM (top of the series)): 12.1%

Clc1ccc(COC(Cn2ccnc2)c2ccc(Cl)cc2Cl)cc1 (stereo not given)
outcome [1]: inactive | Potency [5]: 81.7 µM (active) | Potency [8]: 95 µM

c1ccc(C2CC2)c(OCC2=NCCN2)c1
outcome [1]: inactive | Potency [2]: 15.8 µM (active) and 25.1 µM (active)

CCCN1CCC[C@@H]2Cc3nc(N)ncc3C[C@H]21
outcome [1]: inactive | Potency [2]: inactive | activity change, negative = inhibition ([3]; at 38 µM (top of the series)): -3.63%

N[C@@H]1C[C@H]1c1ccccc1
outcome [1]: inactive | Potency [2]: 15.8 µM (active) | activity change, negative = inhibition ([3]; at 38 µM (top of the series)): -3.2%
